# Reference: paper PMC4336329 (PLoS ONE, 2015)
# In all, about 310,000 compounds went through this assay and about 14,000 (4.5%) showed an effect of 50% or more. The effect is printed as a negative number. This excerpt belongs to a sample that is enriched for strong results.
# Biological target: human ether-à-go-go-related gene (hERG) potassium channel (human, UniProt Q12809)
# Experiment: primary screen, population patch clamp on CHO cells stably expressing hERG; higher = less effect of the substance
# 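Also: peak tail current of the secondary pulse compared with the same well before compound.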
# Chain of human ether-à-go-go-related gene (hERG) potassium channel (Q12809 whole entry, looked up): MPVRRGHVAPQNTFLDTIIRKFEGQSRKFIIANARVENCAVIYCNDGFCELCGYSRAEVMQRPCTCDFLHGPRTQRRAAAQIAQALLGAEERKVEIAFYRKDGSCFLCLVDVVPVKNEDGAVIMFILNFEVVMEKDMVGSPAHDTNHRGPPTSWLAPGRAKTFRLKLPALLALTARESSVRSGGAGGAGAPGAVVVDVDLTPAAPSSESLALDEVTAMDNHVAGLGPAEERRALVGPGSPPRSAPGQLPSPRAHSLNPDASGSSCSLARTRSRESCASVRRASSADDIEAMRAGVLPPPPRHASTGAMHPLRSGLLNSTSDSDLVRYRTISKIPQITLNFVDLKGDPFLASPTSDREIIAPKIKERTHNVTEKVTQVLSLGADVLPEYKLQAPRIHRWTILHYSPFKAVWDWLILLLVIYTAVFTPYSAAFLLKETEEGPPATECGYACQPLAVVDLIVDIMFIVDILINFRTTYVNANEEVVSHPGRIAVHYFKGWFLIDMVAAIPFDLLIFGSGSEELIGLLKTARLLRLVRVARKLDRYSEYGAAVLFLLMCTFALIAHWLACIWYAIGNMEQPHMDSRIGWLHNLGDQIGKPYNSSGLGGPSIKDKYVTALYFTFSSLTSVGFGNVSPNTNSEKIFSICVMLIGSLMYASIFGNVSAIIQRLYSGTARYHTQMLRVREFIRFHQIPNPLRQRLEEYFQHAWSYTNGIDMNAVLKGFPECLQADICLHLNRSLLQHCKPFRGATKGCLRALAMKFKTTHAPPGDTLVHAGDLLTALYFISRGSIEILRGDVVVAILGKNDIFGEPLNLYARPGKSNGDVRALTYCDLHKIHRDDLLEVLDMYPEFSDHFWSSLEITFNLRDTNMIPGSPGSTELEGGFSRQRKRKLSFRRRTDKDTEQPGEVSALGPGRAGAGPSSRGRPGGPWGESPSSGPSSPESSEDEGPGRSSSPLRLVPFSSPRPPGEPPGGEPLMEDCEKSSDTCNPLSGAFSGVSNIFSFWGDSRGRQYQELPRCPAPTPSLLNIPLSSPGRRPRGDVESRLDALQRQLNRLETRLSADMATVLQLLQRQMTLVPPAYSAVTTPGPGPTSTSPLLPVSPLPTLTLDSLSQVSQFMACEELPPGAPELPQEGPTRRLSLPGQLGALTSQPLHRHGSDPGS
row,Compound,"hERG current change (%, negative = inhibition) at 10uM [%]"
1,CC(C)Sc1nc(N)c2c3c(sc2n1)CN(C)CC3,-34
2,COc1cccc(CNC(C)(C)CO)c1OCc1ccc(Cl)cc1.Cl,-56.6
3,CCCCCn1c(=O)c(F)cn(Cc2ccc(OC)c([N+](=O)[O-])c2)c1=O,-56.6
4,COC(=O)CCSc1cc(NCCOC(C)=O)c([N+](=O)[O-])c2nonc12,-25.6
5,CC(C)Oc1cccc(C(=O)C2CCCN(C(=O)c3ccc4c(c3)OCO4)C2)c1 (centres unmarked),-26.9
6,N#Cc1ccc(Cn2cc(C(=O)c3ccco3)c3ccccc32)cc1,-76.7
7,O=C(Cn1c(=O)cnc2ccccc21)Nc1cccc(S(=O)(=O)N2CCOCC2)c1,-21
8,Fc1ccc(-n2nnc(-c3ccccc3Cl)n2)cc1,12.2
9,Cc1ccc(S(=O)(=O)c2nc(S(C)(=O)=O)sc2N2CCC3(CC2)OCCO3)cc1,-34.3
10,O=C(Nc1ccc(Br)cc1)C1CCN(C(=O)c2ccco2)CC1,-14
11,Oc1ccc(Cc2ncc(C(F)(F)F)cc2Cl)cc1,-15.4
12,c1ccc(Cc2noc(CN3CCC(CN4CCOCC4)CC3)n2)cc1,4.64
13,COc1ccc(N2CCN(Cc3nc4c(c(=O)n(C)c(=O)n4C)n3CCc3ccccc3)CC2)cc1,13.5
14,CCOC(=O)c1c(NCC2CCCO2)c2ccccc2[nH]c1=O (centres unmarked),0.695
15,CC(C)C[C@@H](C(=O)NC1CCN(Cc2ccccc2)CC1)N1C(=O)N2CCc3c([nH]c4ccccc34)[C@@]2(C)C1=O,-53.2
16,O=C(N/N=C/c1c[nH]c2ccccc12)C1CC1c1ccccc1 (centres unmarked),-4.47
17,O=C(NC(=S)Nc1cc(C(F)(F)F)ccc1N1CCOCC1)c1ccco1,3.6
18,COc1cccc(-n2c(Cc3cc(=O)[nH]c(=O)[nH]3)nnc2SCC(=O)N2CCCCCC2)c1,0.34
19,CCCCN1C(N)=NC[C@@H]1Cc1ccccc1,0.376
20,CSc1cccc(NC(C)C(=O)NCc2ccccc2)c1 (centres unmarked),2.74
21,CN(C)c1ccc(C=C2C(=O)NC(=O)NC2=O)cc1[N+](=O)[O-],30.8
22,CCOc1ccc(C2C(C(=O)NC)=C(C)Nc3nc4ccccc4n32)cc1OC (centres unmarked),11.9

row,Compound,"hERG current change (%, negative = inhibition) at 10uM [%]"
1,COc1ccc2cc3cc(C(=O)NCCN4CCc5ccccc5C4)sc3nc2c1,-32.9
2,COc1ccc(C[C@@H]2CN3C(=NC[C@@H]3C)N2C[C@H](C)NC(=O)c2ccc(C)c(Br)c2)cc1,-74.8
3,COc1nc(-c2ccccc2)ccc1-c1noc(-c2cccnc2)n1,5.15
4,Cc1c(NC(=O)C2CCN(S(=O)(=O)c3ccccc3)CC2)c(=O)n(-c2ccccc2)n1C,4.47
5,COc1ccc(C(=O)N2CCN(Cc3ccccc3)CC2)cc1[N+](=O)[O-],-52
6,COc1cccc(OC)c1C(=O)Nc1cc(C)on1,7.22
7,O=C(NCC1CCN(Cc2ccccc2F)CC1)Nc1cccc(Br)c1,-43.2
8,COc1ccccc1CNC(=O)C(=O)NCC1OCCN1C(=O)c1cccs1 (centres unmarked),3.96
9,COc1ccc(C2=NCC(CSc3nccc(=O)[nH]3)S2)cc1 (centres unmarked),1.52
10,O=C(Nc1ccccc1F)c1ccc(CN2CCc3ccccc3C2)cc1,13.7
11,COC(=O)C1=C(N)Oc2cc(N(C)C)ccc2C1c1ccccc1OC (centres unmarked),-84.3
12,O=C(Nc1ncc(C(F)(F)F)cc1Cl)c1ccc(S(=O)(=O)N2CCOCC2)cc1,-13.4
13,Clc1cc(Br)ccc1OCCCNCc1ccccc1.O=C(O)C(=O)O,-30.1
14,CCOC(=O)c1cnc2c(C)cccc2c1NCCc1ccc(OC)c(OC)c1,-66.9
15,Cl.OCCNCc1ccc(OCc2ccc(Cl)cc2Cl)cc1,-45.8
16,Cc1cc(OCC(=O)OCC(=O)NC2CCCCC2C)ccc1Cl (centres unmarked),0.466
17,COC(=O)c1cc(S(=O)(=O)NCC2CCN(Cc3cccc(Cl)c3)CC2)c[nH]1,-41.9
18,CCOC(=O)c1ccc(NC(=O)COc2ccc(CNC3CCCCC3)cc2OC)cc1,-26
19,CCCP(=O)(CC(=O)N(CC)CC)c1ccccc1 (centres unmarked),12
20,CCOC(=O)c1cccc(C(=O)Oc2ccccc2)n1,14.6
21,COC(=O)[C@@]1(Cc2ccc(OC)cc2)[C@H]2c3cc(C(=O)N4CCCC4)n(Cc4c(CO)[nH]cc(C)c4=O)c3C[C@H]2CN1C(=O)c1ccccc1,3.94
22,O=C(Cc1cccs1)Nc1ccccc1-c1nc2ccccc2[nH]1,19.7

row,Compound,"hERG current change (%, negative = inhibition) at 10uM [%]"
1,Nc1nc2n(n1)C(c1cccs1)CC(c1ccccc1)N2 (centres unmarked),-23.5
2,OCCC1CN(Cc2ccccc2-c2ccco2)CCN1Cc1ccsc1 (centres unmarked),-51
3,CCCC1CCC(c2nc(-c3cccnc3)no2)CC1 (centres unmarked),2.03
4,COc1ccc(NC(=O)COc2cccc(-n3cnnn3)c2)cc1,-54.3
5,CCCC12CN3CC(C)(CN(C1)C3c1ccco1)C2=O (centres unmarked),-4.64
6,O=C1[C@H]2[C@H](C=CC[C@H]2C(=O)N2CCOCC2)CCN1Cc1ccc(Cl)c(Cl)c1,-3.89
7,CCOC(=O)N1CCN(C(=O)C2CCN(c3ncnc4c3sc3cccc(F)c34)CC2)CC1,-59.9
8,CCOc1cccc(OCCOCCOc2ccccc2C(C)=O)c1,-7.23
9,CS(=O)(=O)Nc1ccc(C2=NN(C(=O)c3ccco3)C(c3ccco3)C2)cc1 (centres unmarked),-72.3
10,CC(C)Oc1cccc(C(=O)C2CCCN(Cc3cccn3-c3ccccn3)C2)c1 (centres unmarked),-78.8
11,CN(C)CCCN(C(=O)COc1ccc(Cl)cc1)c1nc2cc3c(cc2s1)OCO3.Cl,-59.7
12,CCOC(=O)C1CCCN(C(=O)c2ccc([N+](=O)[O-])cc2)C1 (centres unmarked),-14.4
13,COc1cc2c(cc1NC(=O)COC(=O)CNS(=O)(=O)c1ccc(C)cc1)oc1ccccc12,1.63
14,Cc1ccc(C)c(S(=O)(=O)N2CCN(C(=O)CCNS(=O)(=O)c3ccccc3)CC2)c1,-33.6
15,CC(C)Cc1nnc(NC(=O)CCC(=O)N2CCN(c3ccc(Cl)cc3)CC2)s1,-3.51
16,O=C(Nc1nnc(-c2ccc(Cl)cc2)o1)Nc1ccccc1F,1.31
17,Oc1ccccc1N1CCN(c2ncccn2)CC1,10.4
18,Cc1ccc(C(=O)NCc2ccc3c(c2)OCO3)cc1S(=O)(=O)N1CCCCC1,-26.4
19,COCCCn1c(=O)c2sccc2n2c(CCCC(=O)N3CCN(c4ccccn4)CC3)nnc12,-2.18
20,COC(=O)c1ccc([C@@H]2C[C@H]3CN(Cc4cccnc4)C(=O)[C@]34CCCN24)cc1,-1.19
21,CC(=O)Nc1ccc(S(=O)(=O)N2CCCN(S(=O)(=O)c3ccc(NC(C)=O)cc3)CC2)cc1,-0.406
22,COc1ccc(N2C(=NC(=O)c3ccccc3)SC3CS(=O)(=O)CC32)cc1 (centres unmarked),5.27

row,Compound,"hERG current change (%, negative = inhibition) at 10uM [%]"
1,O=C(CN1CCN(Cc2ccc(F)cc2Cl)C1=O)NCCCN1CCOCC1,-2.72
2,COCCCNC(=O)CSc1nc2ccccc2c(=O)n1CCCC(=O)NCC1CCCO1 (centres unmarked),-0.988
3,CCOc1ccc(CCNC(=O)CSc2cc(=O)n(C)c3cc(Cl)ccc23)cc1OCC,-3.7
4,O=C(NCCc1ccccc1)C1(S(=O)(=O)c2ccc(Cl)cc2)CC1,6.29
5,COc1ccc(-c2nnc(SC(C(=O)c3c[nH]c4ccccc34)c3ccccc3)n2N)cc1OC (centres unmarked),2.03
6,CCN(CC)C(=O)c1ccccc1NC(=O)c1ccccc1SC,-39.6
7,c1ccc(CCc2nn3c(-c4ccncc4)nnc3s2)cc1,-53.9
8,CC(=O)Nc1ccc(N2CCCCC2)c(C(=O)Nc2cccc(C)c2)c1,-18.1
9,Cc1cc(C(=O)C(=O)N(C)C)c(C)n1-c1ccc(Cl)c(Cl)c1,-28.9
10,CC(=O)c1cccc(CN2CCN(Cc3ccc(F)cc3)C(CCO)C2)c1 (centres unmarked),-32.9
11,CCCOc1ccc(C(O)C(CN2CCOCC2)c2ccccc2)cc1.Cl (centres unmarked),1.07
12,C=CCNC(=O)c1nn2cccnc2c1Cl,12.7
13,Cc1cc(C)n2cc(CSc3ncn[nH]3)nc2n1,0.809
14,O=C(CCCSc1nc2ccccc2[nH]1)N1CCN(c2ccc([N+](=O)[O-])cc2)CC1,-79.9
15,COc1ccc(C(=O)Nc2nc3ccccc3s2)cc1,11.6
16,Cc1cccc(CCN=c2c([N+](=O)[O-])nn(-c3ccccc3)n2O)c1,-15.5
17,CC1CC(C)CN(C(=O)CCC(=O)Nc2nnc(C(C)C)s2)C1 (centres unmarked),12.6
18,C[C@H]1C=C(C(=O)N2CCN(Cc3ccc4c(c3)OCO4)CC2)O[C@@H](OCc2ccc(CO)cc2)C1,-70.7
19,Cc1ccccc1-c1cc(C(=O)NCC2CC2)n(CC2CC(c3cccnc3)=NO2)n1 (centres unmarked),-20
20,O=C(/C=C/c1ccccc1)NC(=S)N1C[C@H]2C[C@H](C1)c1cccc(=O)n1C2,-15
